Results published in PubChem BioAssay (NCI).
Compounds without any hit were thinned out: in the full panel of roughly 79,000, 15% have a hit. Unmarked numbers belong to inactive results. The source made the active and inactive calls. Rule as the data show it: active = growth inhibition above about 70%; inactive = the rest.

How the values were obtained:
[1] = NCI Yeast Anticancer Drug Screen. Data for the rad50 strain (AID 155);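 also: 0% = growth of vehicle-only cultures of the same strain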; settings: S. cerevisiae rad50 strain growth inhibition, hits give high values
Summary of the method: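 Yeast carrying a defined DNA repair defect were exposed to test compounds, and growth was compared with vehicle-treated controls to give percent inhibition.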

[2] = NCI Yeast Anticancer Drug Screen. Data for the mec2-1 strain (AID 157); settings: S. cerevisiae mec2-1 strain, hits give high values
Summary of the method: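 Strain: mec2-1 (DNA repair/cell cycle alteration). Compound exposure, then growth measured; inhibition expressed relative to vehicle.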

[3] = NCI Yeast Anticancer Drug Screen. Data for the sgs1 mgt1 strain (AID 161);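 also: 0% = growth of cultures given vehicle only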; settings: S. cerevisiae sgs1 mgt1 strain, hits give high values
Summary of the method: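 Genetically altered yeast, compound exposure, growth inhibition relative to vehicle.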

[4] = NCI Yeast Anticancer Drug Screen. Data for the cln2 rad14 strain (AID 165);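 also: 0% = growth equal to vehicle treated cultures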; settings: S. cerevisiae cln2 rad14 strain, hits give high values
Summary of the method: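 Compounds are applied to the cln2 rad14 yeast strain, and growth is then compared with that of vehicle-treated cultures to give inhibition.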

[5] = NCI Yeast Anticancer Drug Screen. Data for the bub3 strain (AID 167); settings: S. cerevisiae bub3 mutant strain, hits give high values
Summary of the method: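 Compounds were applied to a genetically altered yeast strain carrying a cell-cycle control defect. Growth inhibition was scored against vehicle-treated controls.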

[6] = NCI Yeast Anticancer Drug Screen. Data for the mlh1 rad18 strain (AID 175); settings: S. cerevisiae mlh1 rad18 strain growth inhibition, hits give high values
Summary of the method: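 Read-out is yeast growth inhibition, calculated against vehicle-only controls. The compound was applied to a strain engineered with DNA damage repair alterations.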

[7] = at 5.0 µM (retest, dose inferred, filed as 0.5)
[8] = at 50.0 µM (retest, dose inferred, filed as 5.0)

Row | SMILES | growth inhibition [1, 7] | growth inhibition [1, 8] | growth inhibition ([1]; at 50.0 µM) | growth inhibition [2, 7] | growth inhibition [2, 8] | growth inhibition ([2]; at 50.0 µM) | growth inhibition [3, 7] | growth inhibition [3, 8] | growth inhibition ([3]; at 50.0 µM) | growth inhibition [4, 7] | growth inhibition [4, 8] | growth inhibition ([4]; at 50.0 µM) | growth inhibition [5, 7] | growth inhibition [5, 8] | growth inhibition ([5]; at 50.0 µM) | growth inhibition [6, 7] | growth inhibition [6, 8] | growth inhibition ([6]; at 50.0 µM)
1 | COc1cc(Nc2ccc(O)cc2)c2ncccc2c1 | 34% | 93% (active) | 94.9% (active) | 18% | 97% (active) | 69.2% | 16% | 97% (active) | 94.7% (active) | 5% | 89% (active) | 21.1% | 7% | 94% (active) | 45.3% | 33% | 96% (active) | 94.5% (active)
2 | CC(=O)N(C)c1ccc2c(c1)Cc1ccccc1-2 | 2% | 34% | 42.6% | 1% | 21% | 27.4% | 1% | 36% | 42.7% | -2% | 16% | 14.8% | 16% | 86% (active) | 58.3% | -2% | 30% | 23.1%
3 | COc1cc(OC)c(C/C=C/c2ccccc2)cc1O | 27% | 73% (active) | 10.2% | 21% | 71% (active) | -15.6% | 20% | 75% (active) | 16.3% | 16% | 49% | 19.6% | 29% | 86% (active) | -27.8% | 30% | 93% (active) | 89.3% (active)
4 | S=c1nc(C(c2ccccc2)c2ccccc2)[nH][nH]1 | -2% | 1% | 29.1% | -1% | 7% | 1.7% | 10% | 13% | 40.4% | 0% | -2% | 28.1% | 1% | 27% | 11.6% | -3% | 3% | 65.5%
5 | COc1cc(C2C(C(=O)O)=C(C)Oc3cc4c(cc32)OCO4)cc(OC)c1OC (configuration not stated) | 91% (active) | 90% (active) | 94.2% (active) | 70% (active) | 88% (active) | 92.8% (active) | 77% (active) | 93% (active) | 97% (active) | 82% (active) | 91% (active) | 88.8% (active) | 86% (active) | 87% (active) | 48.5% | 68% | 85% (active) | 97.8% (active)
6 | CC1=C(C(=O)OC(C)C)C(c2ccccc2[N+](=O)[O-])C(C(=O)OC(CO[N+](=O)[O-])CO[N+](=O)[O-])=C(C)N1 (configuration not stated) | 17% | 24% | 83.6% (active) | 30% | 27% | 87.7% (active) | -20% | -8% | 89.1% (active) | 2% | 22% | 83.9% (active) | -5% | 25% | 87.2% (active) | 18% | 19% | 81.7% (active)
7 | CCCC(=O)c1cc(O)c(O)c(CN(C)Cc2cc(Cl)cc(C)c2O)c1O | -8% | 91% (active) | 55% | 3% | 97% (active) | 52.5% | -11% | 94% (active) | 50.5% | -16% | 90% (active) | 60.6% | -7% | 97% (active) | 49% | 19% | 96% (active) | 54.5%
8 | Cc1ccc(Nc2nc(C)c(C(/C=C/c3ccc4c(c3)OCO4)=N/Nc3ccc([N+](=O)[O-])cc3[N+](=O)[O-])s2)c([N+](=O)[O-])c1 | 43% | 43% | 53.5% | 36% | 36% | 69% | 37% | 37% | 89.5% (active) | 23% | 23% | 68.2% | 33% | 33% | 67.7% | 37% | 37% | 81.7% (active)
9 | CCN(CC)CCNc1cc(C)nc2c1ccc1c2ccc2c(NCCN(CC)CC)cc(C)nc21 | -3% | 96% (active) | 62.3% | 18% | 98% (active) | 98% (active) | -3% | 96% (active) | 54.5% | -16% | 95% (active) | 93% (active) | -2% | 90% (active) | 96% (active) | -3% | 97% (active) | 96.4% (active)
